# Assay results: PubChem BioAssay AID504834 (National Center for Advancing Translational Sciences (NCATS), 2011)
# Screen size: about 320,000 compounds; about 22,000 (6.9%) were called active. A call without a number means that no potency is given here. Roughly 27% stayed inconclusive and do not appear here. Calls follow the shape of the dose curve; as a rule, active = well fitted inhibition curve with a large enough effect; inconclusive = small, poorly fitted or top-dose-only effect, or another doubt; inactive = no such curve, though single readings can be large or run the other way. Many of the other results were omitted from the sample, so actives are more common in it than they were.
# Test: Primary qHTS for delayed death inhibitors of the malarial parasite plastid, 96 hour incubation
# Details: P. falciparum luciferase reporter growth; series mostly up to 28.7 µM
# Summary of the method: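 96 h incubation, 37 C, 5% CO2, of luciferase-reporter P. falciparum-infected RBCs (2% hematocrit, 0.05% parasitemia final) with test compounds; endpoint luminescence.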
# Potency is read from the fitted curve at half-maximal effect.
row,Structure (SMILES),Potency
1,COc1cccc(C(=O)N2CCC(n3nccc3NC(=O)C3CCOC3)CC2)c1 (centres undefined),inactive
2,CN(C)S(=O)(=O)c1ccc(C(=O)NCC(C)(C)N2CCOCC2)cc1,inactive
3,CCCn1cc(SCC(N)=O)c2ccccc21,inactive
4,O=C(OCCN=C1NS(=O)(=O)c2ccccc21)c1cccc([N+](=O)[O-])c1,inactive
5,O=C(COC(=O)c1cnccn1)Nc1ccc(Cl)cc1C(F)(F)F,inactive
6,COc1cccc(COc2ccc(N(C)S(=O)(=O)c3ccccc3)cc2)c1,inactive
7,CCC(=O)c1ccc(OCC(=O)OCC(=O)N2CCc3ccccc3C2)cc1,inactive
8,COCCn1nnnc1C(c1ccccc1Cl)N1CCN(c2ccccc2OC)CC1 (centres undefined),inactive
9,COc1ccc2[nH]cc(CCN3C(=O)c4ccc(C(=O)O)cc4C3=O)c2c1,inactive
10,CCOC(=O)CSc1ncc(-c2cccc(Cl)c2)cn1,inactive
11,CC(C)Cn1c(CN(Cc2ccccc2)Cc2ccccc2)nc2c1c(=O)n(C)c(=O)n2C,inactive
12,O=C(Nc1c(Cl)cccc1Cl)C1CCC1,10.4 µM (active)
13,CCN1C(=O)C(=O)N(CC(=O)Nc2cc(C)ccc2C)C1=O,inactive
14,CC(C)Oc1ccc(CCc2n[nH]c(=S)n2Cc2ccccc2)cc1,2.08 µM (active)
15,Nc1ccn(C2CC(O)C(CO)O2)c(=O)n1 (centres undefined),inactive
16,COc1ccc(C2CC(c3ccccc3)=NN2C(=O)COC(=O)COc2ccccc2)cc1 (centres undefined),inactive
17,CCS(=O)(=O)C1=NSC2=NC(=O)/C(=C\c3ccc(OS(=O)(=O)c4ccccc4)cc3)C(=N)N21,inactive
18,CCOc1ccc2nc(NCCNS(=O)(=O)c3ccccc3)c(C#N)cc2c1,13.1 µM (active)
19,CC(=O)N/C(=N/c1nc(C)cc(C)n1)Nc1ccc(F)cc1F,inactive
20,COc1ccc(/C(C)=N\NC(=O)c2ccc(-c3ccccc3)cc2)c(F)c1,10.4 µM (active)
21,O=C(CNC(=O)c1ccc2ccccc2c1)Nc1ncccc1O,inactive
22,Cc1ccc(N(C(=O)c2snc(C(N)=O)c2N)C(C(=O)NCC2CCCO2)c2c[nH]c3ccccc23)cc1 (centres undefined),inactive
23,O=C(NCCCn1ccnc1)c1ccccc1F,inactive

row,Structure (SMILES),Potency
1,COc1ccccc1C(=O)NC(=S)Nc1ccccc1N1CCCCC1,inactive
2,O=C(CCCN1C(=O)C2C3C=CC(C3)C2C1=O)N1CCN(c2ccccc2)CC1 (centres undefined),inactive
3,COc1ccc(S(=O)(=O)N2CCOCC2)cc1C(=O)NC1CCCCC1,4.65 µM (active)
4,COc1cc(OC)c(C(=O)NCc2ccc3c(c2)OCO3)cc1OC,13.1 µM (active)
5,Cc1cccc(N(Cc2ccccc2)C(=O)c2cc(S(=O)(=O)N3CCOCC3)ccc2F)c1,11.7 µM (active)
6,Cc1cccc(Cn2cnc3c(N)c(C)c(C)cc32)c1,10.4 µM (active)
7,Oc1c(Cl)cc(Cl)cc1/C=N/c1ncn[nH]1,inactive
8,COCCCNC(=O)C1CC(=O)N(CCc2ccc(F)cc2)C1 (centres undefined),inactive
9,COc1ccc(C(=O)NC2CCN(C(=S)NCCc3ccccc3)CC2)cc1,inactive
10,C/C(=N\NC(=O)Cc1ccccc1[N+](=O)[O-])c1cccnc1,inactive
11,Cc1c(NC(=O)c2cc(-c3ccc(Br)cc3)on2)c(=O)n(-c2ccccc2)n1C,inactive
12,COc1ccc(C)cc1NC(=O)C(Sc1ccccc1)c1ccccc1 (centres undefined),inactive
13,Cc1cccc(C)c1OC(=O)CSc1nnc(-c2ccccc2)o1,inactive
14,CC(OC(=O)/C=C/c1ccccc1)C(=O)Nc1ccc(C(N)=O)cc1 (centres undefined),inactive
15,Cc1cccc(CN2CCC(CNC(=O)Nc3ccc(F)c(Cl)c3)CC2)c1,inactive
16,CN(C(=O)CC1C(=O)NCCN1Cc1ccc(F)cc1Cl)C1CCCCC1 (centres undefined),inactive
17,Cc1ccnc(NS(=O)(=O)c2ccc(NC(=O)c3ccc(S(=O)(=O)N4CCOCC4)cc3)cc2)n1,inactive
18,COc1ccccc1CN1CCCC(N2CCN(c3ccc(F)cc3)CC2)C1 (centres undefined),inactive
19,Cc1cc(C)c(SCCc2ccncc2)c(C)c1,10.4 µM (active)
20,Cc1ccc(S(=O)(=O)N2CCN(C(=O)c3ccccc3-c3nc4ccccc4s3)CC2)c(C)c1,inactive
21,CCOC(=O)c1c(NC(=O)/C=C/c2ccco2)sc(C)c1C,2.33 µM (active)
22,Cc1ccc(C)c(OCCC(=O)OCC(=O)N2CCN(c3ccccc3)CC2)c1,inactive
23,Cc1ccccc1NC(=O)CCNS(=O)(=O)c1ccc2[nH]c(=O)oc2c1,inactive

row,Structure (SMILES),Potency
1,Cc1nc(NC(=O)c2ccc3c(c2)OCCO3)ccc1Br,inactive
2,Cc1[nH]c2ccccc2c1C(=O)CN1CCCC(C)C1 (centres undefined),inactive
3,CCOCCCNC(=O)c1ccc(CS(=O)(=O)c2cccc(C(F)(F)F)c2)o1,inactive
4,COc1ccccc1N1CCN(C(=O)CSc2ncnc3c2cnn3-c2ccc(C)c(C)c2)CC1,inactive
5,CC1CN(C(=S)Nc2ccc(S(N)(=O)=O)cc2)CC(C)O1 (centres undefined),inactive
6,COCCCn1c(SCC(=O)Nc2oc(C)c3c(C)n[nH]c(=O)c23)nc2sc3c(c2c1=O)CCC3,inactive
7,O=C(NCC(=O)N(c1ccccc1)C(C(=O)NCC1CCCO1)c1ccccc1)c1cccs1 (centres undefined),inactive
8,O=C(Nc1ccccc1F)c1ccc(S(=O)(=O)N2CCCCCC2)cc1,inactive
9,COC(=O)CCC(=O)N1CCCC(CO)(Cc2ccccc2)C1 (centres undefined),0.37 µM (active)
10,CCCCOC(=O)Cn1c(=O)n(CC(=O)OCCCC)c2cc(C)ccc21,inactive
11,COc1ccc2c(c1)C(c1cccs1)=NNC(c1cccnc1)=N2,inactive
12,O=C(CSc1nc2ccccc2c(=O)n1-c1ccc(F)cc1)NC1CC1,inactive
13,COc1ccccc1-c1nnc(SCC(=O)Nc2ccccc2)o1,inactive
14,Cc1cc(C)n2nc(C(=O)OC(C)C(=O)c3cc(C)c(C)cc3C)nc2n1 (centres undefined),inactive
15,Cc1cccc(OCC(=O)Nc2ccc(NC(=O)c3ccco3)c(C)c2)c1,inactive
16,COc1ccc(N2CCC(N3CCN(C)C(CCO)C3)CC2)cc1 (centres undefined),14.7 µM (active)
17,COc1ccccc1N1CCN(C(=O)C2Cc3ccccc3CN2C(=O)c2ccco2)CC1 (centres undefined),inactive
18,Cc1c(S(=O)(=O)NCc2ccccc2)c(=O)n(C)c(=O)n1C,inactive
19,Cc1ccccc1N1CC(C(=O)Nc2ccc(S(=O)(=O)N3CCCC3)cc2)CC1=O (centres undefined),inactive
20,CC1CC1C(=O)OCC(=O)Nc1cccc(F)c1 (centres undefined),inactive
21,Cc1cc(C)cc(NC(=O)CN2C(=O)c3ccccc3C2=O)c1,inactive
22,Cc1cc(S(=O)(=O)c2cc3ccc(O)c(C)c3oc2=O)ccc1F,inactive
23,COc1ccc(-n2nc3c(c2NC(=O)Cc2cccc(C)c2)CS(=O)C3)cc1 (centres undefined),inactive
